Rows were chosen to be rich in hits. Some 19% of all compounds tested hit in one or more screens of this group.
HT1080-NT tox = qHTS for induction of synthetic lethality in tumor cells producing 2HG: qHTS for the HT-1080-NT fibrosarcoma cell line; Potency, µM (top dose mostly 46.1 µM), hits mostly cytotoxic; AID 686970, 2013; HT-1080-NT fibrosarcoma viability, CellTiter-Glo ATP luminescence, 48 h; 360,000 compounds, 1.6% hits;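 also: NT is the 2HG producing partner of a matched IDH1 knockdown line; nearly all actives have a fitted effect of over 55% in size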
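750 cells/well, RPMI + 5% FBS; 2 h settle, compound pin-transfer, 48 h at 37 degrees C. CellTiter-Glo 10 min RT, luminescence. Normalized to DMSO and media-only wells.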
HT1080 IDH1KD tx = qHTS for induction of synthetic lethality in tumor cells producing 2HG: qHTS for the HT-1080-IDH1KD cell line; HT-1080 IDH1 knockdown viability, ATP luminescence, 48 h; 360,000 compounds, 2% hits; Potency, µM (top dose mostly 46.1 µM), actives largely listed as cytotoxic
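Using the IDH1-knockdown HT-1080 line run in the same batch and compound series as the NT line, viability after 48 h at 37 °C was determined by CellTiter-Glo luminescence and expressed as % activity.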
DT40 TDP1 no CPT = qHTS for Inhibitors of human tyrosyl-DNA phosphodiesterase 1 (TDP1): qHTS in cells in absence of CPT; DT40 Tdp1-/- hTDP1 cells, no CPT, ATP luminescence, 48 h; Potency, µM (highest dose often 46.2 µM), hits mostly inhibitors; 420,000 compounds, 15% hits; AID 686978, 2013; also: nearly all actives have a fitted effect of over 55% in size
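Readout: luminescence from CellTiter-Glo after 30 min in the dark at RT. Cells: DT40 Tdp1-/- with stable hTDP1, 400/well. Exposure: compounds alone, ≥48 hr, 37 °C.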
TDP1 cell CPT = qHTS for Inhibitors of human tyrosyl-DNA phosphodiesterase 1 (TDP1): qHTS in cells in presence of CPT | chicken DT40 Tdp1-/-;hTDP1 cells + 20 nM CPT, ATP luminescence, 48 h | Potency, µM (doses to about 46.2 µM), most hits filed as inhibitors | 420,000 compounds, 12% hits; also: nearly all actives have a fitted effect of over 55% in size
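Cell growth measured by CellTiter-Glo luminescence after a minimum 48 h, 37 C compound exposure with 20 nM CPT in Tdp1-knockout DT40 cells stably expressing hTDP1, seeded 400/well; qHTS titration format.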
KB-V1 MDR tox = qHTS assay for MDR1-selective chemotherapeutics: Primary screen using the drug-selected MDR subline cells KB-V1; 400,000 compounds, 3.4% hits; Potency, µM (doses to about 46.1 µM), hits mostly cytotoxic; KB-V1 MDR cells viability, CellTiter-Glo, 72 h; also: nearly all actives have a fitted effect of over 60% in size
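In this primary screen, KB-V1 cells overexpressing P-gp are incubated with library compounds (lowest to highest concentration) for 72 h at 37 degrees C before a luminescent ATP viability read.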
KB-3-1 cytotox = qHTS assay for MDR1-selective chemotherapeutics: Primary screen using the parental adenocarcinoma cell KB-3-1. KB-3-1 viability, CellTiter-Glo ATP luminescence, 72 h. Potency, µM (doses to about 46.1 µM), hits mostly cytotoxic. 400,000 compounds, 1.4% hits. AID 1347075, 2019; also: nearly all actives have a fitted effect of over 60% in size
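Here the drug-naive KB-3-1 line serves as comparator for MDR sub-line selectivity; cells received compound titrations, 72 h at 37 °C, then CellTiter-Glo readout.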
Numbers stand for hits. Calls follow the shape of the dose curve; as a rule, active = well fitted curve in the direction sought with a large enough effect; inconclusive = small, poorly fitted or top-dose-only effect, or another doubt; inactive = no such curve, though single readings can be large; an effect the other way counts as inactive or inconclusive.

`Clc1ccc(CN2CCc3nc(N4CCN(c5ccccn5)CC4)ncc3C2)cc1` gave DT40 TDP1 no CPT inactive, TDP1 cell CPT inactive, KB-V1 MDR tox inactive and KB-3-1 cytotox inactive.
COc1ccc(/C=C2\N=C(c3ccccc3Cl)NC2=O)cc1 was read as HT1080-NT tox inactive, HT1080 IDH1KD tx 15µM, DT40 TDP1 no CPT 0.82µM, TDP1 cell CPT 5.8µM, KB-V1 MDR tox inconclusive and KB-3-1 cytotox inconclusive.
`O=C(Nc1ccc(F)c(F)c1)C1=COCCO1` gave HT1080-NT tox inactive, HT1080 IDH1KD tx inactive, DT40 TDP1 no CPT inactive, TDP1 cell CPT inactive, KB-V1 MDR tox inactive and KB-3-1 cytotox inactive.
`CCN(CC)C(=O)[C@H]1CC(CC(=O)NCCCn2ccnc2)C(=O)N2CCc3c([nH]c4ccc(OC)cc34)[C@]12C` (stereo partly drawn) gave HT1080-NT tox inactive, HT1080 IDH1KD tx inactive, DT40 TDP1 no CPT inactive, TDP1 cell CPT inactive, KB-V1 MDR tox inactive and KB-3-1 cytotox inactive.
O=C(Cn1nc(C(=O)O)c2ccccc2c1=O)Nc1cccc(S(=O)(=O)N2CCCCC2)c1 was read as HT1080-NT tox inactive, HT1080 IDH1KD tx inactive, DT40 TDP1 no CPT inactive, TDP1 cell CPT inactive, KB-V1 MDR tox inconclusive and KB-3-1 cytotox inactive.
`O=C(NCc1ccco1)C1Cc2c(-c3cccc(F)c3)ccnc2O1` (stereo not drawn) gave HT1080-NT tox inconclusive, HT1080 IDH1KD tx 0.73µM, DT40 TDP1 no CPT 1.3µM, TDP1 cell CPT 0.82µM, KB-V1 MDR tox 4.6µM and KB-3-1 cytotox 1.2µM.
Screening Cc1cccc(C(=O)NNC(=O)c2cc3cc4ccccc4nc3s2)c1 returned HT1080-NT tox inconclusive, HT1080 IDH1KD tx 21µM, DT40 TDP1 no CPT inconclusive, TDP1 cell CPT inconclusive, KB-V1 MDR tox inactive and KB-3-1 cytotox inactive.
`COc1ccc(-c2ccc(C(=O)N3CCN(C)CC3)c3occc23)c(C)c1` gave HT1080-NT tox inactive, HT1080 IDH1KD tx inactive, DT40 TDP1 no CPT 6.5µM, TDP1 cell CPT 15µM, KB-V1 MDR tox inactive and KB-3-1 cytotox inactive.
`Cc1c(C(=O)Nc2nc3ccccc3[nH]2)oc2ccccc12` gave HT1080-NT tox inactive, HT1080 IDH1KD tx inactive, DT40 TDP1 no CPT 23.1µM, TDP1 cell CPT 20.6µM, KB-V1 MDR tox inconclusive and KB-3-1 cytotox inactive.
Screening CC1(C(=O)Nc2cccc(C#N)c2)CCN1C(=O)Cc1ccc(-c2ccccc2)cc1 (stereo not drawn) returned HT1080-NT tox inconclusive, HT1080 IDH1KD tx inconclusive, DT40 TDP1 no CPT 2.6µM, TDP1 cell CPT 4.1µM, KB-V1 MDR tox inactive and KB-3-1 cytotox inactive.
For O=C(NC1CCCCC1)C(c1ccc(C(F)(F)F)cc1)n1c(=O)c(-c2cc3ccccc3[nH]2)nc2ccccc21 (stereo not drawn) the results were HT1080-NT tox inconclusive, HT1080 IDH1KD tx inconclusive, DT40 TDP1 no CPT inconclusive, TDP1 cell CPT 14.6µM, KB-V1 MDR tox inconclusive and KB-3-1 cytotox inconclusive.
`Cc1c(/C=C(\C#N)c2nn(-c3ccccc3)c(N)c2C#N)c2ccccc2n1Cc1ccc(F)cc1` gave HT1080-NT tox inactive, HT1080 IDH1KD tx inactive, DT40 TDP1 no CPT inconclusive, TDP1 cell CPT inconclusive, KB-V1 MDR tox inactive and KB-3-1 cytotox inconclusive.
For CCOc1ccc(CCN2C(=S)N([C@@H](Cc3ccc(O)cc3)CN3CCC[C@@H]3CN3C(=S)NC[C@@H]3Cc3ccccc3)C[C@@H]2Cc2ccc(O)cc2)cc1 the results were HT1080-NT tox inconclusive, HT1080 IDH1KD tx inconclusive, DT40 TDP1 no CPT 4.11µM, TDP1 cell CPT 3.66µM, KB-V1 MDR tox inactive and KB-3-1 cytotox inconclusive.
For Cc1ccc2ccc(C(Nc3ccccc3)c3ccccc3)c(O)c2n1 (stereo not drawn) the results were HT1080-NT tox inactive, HT1080 IDH1KD tx inconclusive, DT40 TDP1 no CPT 6.5µM, TDP1 cell CPT 10µM, KB-V1 MDR tox inconclusive and KB-3-1 cytotox 4.1µM.
Screening Cn1c(=S)c2[nH]c(SCCC(C)(C)C)nc2n(C)c1=O returned HT1080-NT tox inactive, HT1080 IDH1KD tx inactive, DT40 TDP1 no CPT 1µM, TDP1 cell CPT 1.5µM, KB-V1 MDR tox inconclusive and KB-3-1 cytotox inconclusive.
Screening CCOC(=O)c1nn(-c2ccc(Cl)cc2)c2nnc(Cc3ccccc3)c(=O)n12 returned HT1080-NT tox inactive, HT1080 IDH1KD tx inactive, DT40 TDP1 no CPT inactive, TDP1 cell CPT inactive, KB-V1 MDR tox inactive and KB-3-1 cytotox inactive.
For COc1ccc(C(=O)NCC(=O)OCC(=O)N2CC(C)OC(C)C2)cc1OC (stereo not drawn) the results were HT1080-NT tox inactive, HT1080 IDH1KD tx inactive, DT40 TDP1 no CPT inactive, TDP1 cell CPT inactive, KB-V1 MDR tox inconclusive and KB-3-1 cytotox inactive.
`Cc1cc2oc(=O)cc(-c3ccccc3)c2c(C)c1-c1ccc(N(C)C)cc1` gave HT1080-NT tox inactive, HT1080 IDH1KD tx inactive, DT40 TDP1 no CPT inconclusive, TDP1 cell CPT inconclusive, KB-V1 MDR tox inactive and KB-3-1 cytotox inactive.
CC(=O)Nc1ccc(-c2ccnc3c2CC(C)(C(=O)NCCc2ccccc2)O3)cc1 (stereo not drawn) was read as HT1080-NT tox inactive, HT1080 IDH1KD tx inactive, DT40 TDP1 no CPT inactive, TDP1 cell CPT inconclusive, KB-V1 MDR tox inactive and KB-3-1 cytotox 26µM.
Screening Cc1cc(NC(=O)CCCSc2nc(-c3ccco3)cc(C(F)(F)F)n2)n(-c2ccccc2)n1 returned HT1080-NT tox inactive, HT1080 IDH1KD tx inconclusive, DT40 TDP1 no CPT 21µM, TDP1 cell CPT inconclusive, KB-V1 MDR tox 2.9µM and KB-3-1 cytotox inactive.
For CC1CCN(S(=O)(=O)N2CCCC(C(=O)NCc3ccccc3Cl)C2)CC1 (stereo not drawn) the results were HT1080-NT tox inactive, HT1080 IDH1KD tx inactive, DT40 TDP1 no CPT inactive, TDP1 cell CPT inactive, KB-V1 MDR tox inactive and KB-3-1 cytotox inactive.
`COc1ccc2c(COC(=O)c3ccc(C)c(S(=O)(=O)N4CCOCC4)c3)cc(=O)oc2c1` gave HT1080-NT tox inactive, HT1080 IDH1KD tx inactive, DT40 TDP1 no CPT 16µM, TDP1 cell CPT inconclusive, KB-V1 MDR tox inactive and KB-3-1 cytotox inactive.
Screening O=C1[O][Bi][O]c2ccccc21 returned DT40 TDP1 no CPT inactive and TDP1 cell CPT inactive.
Screening Cc1noc(C)c1S(=O)(=O)NCCc1csc2nc(-c3ccc(Cl)cc3)nn12 returned DT40 TDP1 no CPT 12µM and TDP1 cell CPT 23µM.

From PubChem
